Drawing on PubChem BioAssay (EPA / NIEHS), this text covers outcome for 40 compounds.

The structures appear in SMILES notation. Calls of active or inactive are those of the source. The calls were made as follows: active = hit-call score of the fitted dose curve at least 0.9, where 1 is the maximum; inactive = score below 0.9.

This experiment is described as follows: ATG_M_06_CIS: Attagene CIS-FACTORIAL HepG2 Assay for M06 Transcription Factor (Internal Marker) (AID 2282950). Conditions: HepG2 Attagene CIS-FACTORIAL M06 internal marker reporter; actives raise or lower the signal. Here is the method: ATG_CIS is a cell-based, multiplexed-readout assay that uses HepG2, a human liver cell line, with measurements taken at 24 hours after chemical dosing in a 24-well plate.ATG_M_06_CIS is one of 52 assay component(s) measured or calculated from the ATG_CIS assay. It is designed to make measurements of mRNA induction, a form of inducible reporter, as detected with fluorescence intensity signals by Reverse transcription polymerase chain reaction (RT-PCR) and Capillary electrophoresis technology.Data from the assay component ATG_M_06_CIS was analyzed into 1 assay endpoint. This assay endpoint, ATG_M_06_CIS, was analyzed with bidirectional fitting relative to DMSO as the negative control and baseline of activity. Using a type of inducible reporter, measures of mRNA for gain or loss-of-signal activity can be used to understand the background control at the transcription factor-level as they relate to the gene . Furthermore, this assay endpoint can be referred to as a secondary readout, because this assay has produced multiple assay endpoints where this one serves a background control function. To generalize the intended target to other relatable targets, this assay endpoint is annotated to the background measurement intended target family, where the subfamily is internal marker.
Human liver HepG2 cells are transiently transfected with multiple reporter transcription units (MRTUs) in 6-well plates using FuGene 6 reagent (Roche; 3 ml FuGene/1 mg DNA). The MRTU constructs are regulated by a cis-regulating element (promoter). […] A major difference between the CIS and TRANS system is that in CIS activities of endogenous TFs are measured, whereas the TRANS assay evaluates changes in activities of exogenous, chimeric NR-Gal4 proteins. […] At the end of 24 hour incubation, total RNA was isolated using TriZol reagent (Invitrogen). The isolated RNA is then reverse-transcribed using oligo(dT) primer and Mo-MLV reverse transcriptase (Invitrogen) with DNAse I (Ambion) treatment for 30 min. The one-tenth of the produced cDNA was amplified by PCR using Taq DNA polymerase (Invitrogen) and two reporter sequence-specific primers. The PCR products were fluorescently labeled by primer extension with 6-arboxyfluorescein (6-FAM) 5'-labeled reporter sequence-specific primer (2 min at 95 C, 20 s at 68 C and 10 min at 72 C) and these products were digested with 5U of HpaI (New England Biolabs) for 2h at 37 C. The fragments were purified using Qiaquick PCR columns (Qiagen), analyzed on an ABI 3130xL genetic analyzer (Applied Biosystems) with peak positions identified by using a set of X-rhodamine (ROX)-labeled MapMarker1000 molecular weight standards (BioVentures). The raw capillary electrophoresis data was processed using Attagraph software (Attagene).
In the case of `CC(C)(C)C(O)/C(=C\c1ccc(Cl)cc1Cl)n1cncn1` (stereo not given), the result was inactive.

As for `COC(=O)c1ccccc1S(=O)(=O)NC(=O)N(C)c1nc(C)nc(OC)n1`, the result was inactive.

Take `Oc1ccc(Cl)cc1Cc1ccccc1`: the compound was classed as inactive.

As to `O=S1OCC2C(CO1)C1(Cl)C(Cl)=C(Cl)C2(Cl)C1(Cl)Cl` (stereo not given), the compound was classed as inactive.

`CC(C)(C)C(O)C(Oc1ccc(Cl)cc1)n1cncn1` (stereo not given): the compound was called inactive.

In the case of `CCCN(CCOc1c(Cl)cc(Cl)cc1Cl)C(=O)n1ccnc1`, the call was inactive.

On to `CNC(=O)Oc1ccccc1OC(C)C`, for which the result was inactive.

On to `COc1nn(CSP(=S)(OC)OC)c(=O)s1`, for which the compound was called inactive.

`COC(=O)c1ccccc1CS(=O)(=O)NC(=O)Nc1nc(OC)cc(OC)n1`: the compound was classed as inactive.

In the case of `OCCOc1ccccc1`, the call was inactive.

For the compound `O=C(Nc1ccccc1)Nc1cnns1`, the compound was called inactive.

Consider `C#CCN1C(=O)COc2cc(F)c(N3C(=O)C4=C(CCCC4)C3=O)cc21`, for which the call was inactive.

Regarding `CC1(C)C(C=C(Cl)Cl)C1C(=O)OC(C#N)c1ccc(F)c(Oc2ccccc2)c1` (stereo not given), the outcome was inactive.

As to `O=C1c2ccccc2C(=O)N1SC(Cl)(Cl)Cl`, the outcome was inactive.

For `CN1CSC(=S)N(C)C1`, the compound was classed as inactive.

For `Clc1ccccc1-c1nnc(-c2ccccc2Cl)nn1`, the call was inactive.

`N#Cc1c(Cl)c(Cl)c(Cl)c(C#N)c1Cl`: the result was inactive.

Regarding `CCC(C)Nc1c([N+](=O)[O-])cc(C(C)(C)C)cc1[N+](=O)[O-]` (stereo not given), the compound was classed as inactive.

As for `CCCN(CCC)c1c([N+](=O)[O-])cc(C(F)(F)F)cc1[N+](=O)[O-]`, the compound was classed as inactive.

As for `C[C@H]1[C@H](c2ccc(Cl)cc2)SC(=O)N1C(=O)NC1CCCCC1`, the compound was classed as inactive.

Consider `COC(=O)c1ccccc1S(=O)(=O)NC(=O)Nc1nc(C)nc(OC)n1`, for which the outcome was inactive.

As for `O=C(O)C(F)(F)C(F)(F)C(F)(F)C(F)(F)C(F)(F)C(F)(F)C(F)(F)F`, the result was inactive.

On to `CC(C)OC(=O)Nc1cccc(Cl)c1`, for which the compound was called inactive.

Consider `Cc1[nH]c(=O)n(C(C)(C)C)c(=O)c1Cl`, for which the compound was called inactive.

With `N#CN`, the compound was called inactive.

Turning to `CNC(=O)CSP(=S)(OC)OC`, the compound was called inactive.

Consider `CCN(CC)C(=O)SCc1ccc(Cl)cc1`, for which the compound was classed as inactive.

For the compound `COP(=S)(OC)Oc1ccc(SC)c(C)c1`, the call was inactive.

With `O=S(=O)(O)C(F)(F)C(F)(F)C(F)(F)C(F)(F)C(F)(F)C(F)(F)C(F)(F)C(F)(F)F`, the compound was classed as inactive.

With `Cc1cc(C)nc(NC(=O)NS(=O)(=O)c2ccccc2C(=O)OC2COC2)n1`, the compound was classed as inactive.

With `CCOC1Oc2ccc(OS(C)(=O)=O)cc2C1(C)C` (stereo not given), the compound was classed as inactive.

With `COP(=S)(OC)Oc1ccc([N+](=O)[O-])cc1`, the call was inactive.

Regarding `CCOCN(C(=O)CCl)c1c(C)cccc1CC`, the compound was classed as inactive.

Turning to `CNC(=O)/C=C(\C)OP(=O)(OC)OC`, the call was inactive.

`CCS(=O)(=O)c1cccnc1S(=O)(=O)NC(=O)Nc1nc(OC)cc(OC)n1`: the compound was classed as inactive.

Regarding `CC(C)N(C(=O)COc1nnc(C(F)(F)F)s1)c1ccc(F)cc1`, the compound was classed as inactive.

As to `O=C(NC(=O)c1c(F)cccc1F)Nc1ccc(OC(F)(F)C(F)OC(F)(F)F)c(Cl)c1` (stereo not given), the outcome was inactive.

Consider `Oc1cc(Cl)ccc1Oc1ccc(Cl)cc1Cl`, for which the compound was called inactive.

`COc1cc(OC)nc(NC(=O)NS(=O)(=O)c2cc(NC=O)ccc2C(=O)N(C)C)n1`: the call was inactive.

Regarding `CC[C@H](C)[C@H]1O[C@]2(C=C[C@@H]1C)C[C@@H]1C[C@@H](C/C=C(\C)[C@@H](O[C@H]3C[C@H](OC)[C@@H](O[C@H]4C[C@H](OC)[C@@H](O)[C@H](C)O4)[C@H](C)O3)[C@@H](C)/C=C/C=C3\CO[C@@H]4[C@H](O)C(C)=C[C@@H](C(=O)O1)[C@]34O)O2` (tested in a mixture with another compound), the compound was called inactive.
